Results on four compounds are retold here after PubChem BioAssay.

Test [1] in a line: compounds binding Alexa647 anti-His antibody – biochemical, small-molecule microarray, 635 nm fluorescence, artefact control for SMM control protein annotation, primary screen (AID 1128).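 Note: score merges feature fluorescence with signal-to-noise for each printed compound spot.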 The settings on record: higher = more signal.
Test [2] has as its system Human papillomavirus type 1a E7 protein (residues 1-88). In words: HPV1a E7 small-molecule binders, primary screen, biochemical, small-molecule microarray, residues 1-88, 635 nm (AID 1129). To be noted: small-molecule microarray binding, fluorescence 635 nm; higher = more signal.
Test [3] concerns the target Focal adhesion kinase 1 (Homo sapiens) (UniProt Q05397). In words: PTK2 protein binding on printed compound slides – biochemical, small-molecule microarray, 635/667 nm fluorescence, BSA, DTT, primary screen (AID 1130).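 Note: composite of spot emission at 667 nm and signal to noise over triplicate slides.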 The settings on record: 635 nm fluorescence, higher = more signal.
Test [4] deals with Fibrinogen (Alexa647-labelled). In words: Alexa647-fibrinogen binding to printed small molecules – biochemical, small-molecule microarray, 635/667 nm fluorescence, artefact control for SMM control-protein annotation, profiling panel (AID 1131).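 Note: z-score merges 667 nm fluorescence with per-spot signal-to-noise over triplicate slides.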 The settings on record: fibrinogen-A647 binding fluorescence, higher = more signal.
Test [5] concerns the target Follistatin (Homo sapiens) (UniProt P19883). In words: FST protein binding to printed compounds – biochemical, small-molecule microarray, 635/667 nm fluorescence, primary screen (AID 1132). The settings on record: 635 nm fluorescence, higher = more signal.
Test [6] addresses Fibroblast growth factor 2 (Homo sapiens) (UniProt P09038). In words: basic fibroblast growth factor binding to printed compounds – biochemical, small-molecule microarray, 635/667 nm fluorescence, primary screen (AID 1133). The settings on record: FGF2, fluorescence 635/667, higher = more signal.
The nature of test [7]: JC-1 mitochondrial potential readout, lung cancer cells – cell-based, A549, JC-1 fluorescence, basal, 24 h, 100 nL, profiling panel (AID 1138).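 Note: A549 lung adenocarcinoma cells under basal conditions with no added stimulus; test concentration not given here.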 The settings on record: higher = more signal.
In a further test the test system is Lefty1. In words: Lefty1 protein binding to printed compounds – biochemical, small-molecule microarray, 635/667 nm fluorescence, primary screen (AID 1139). The settings on record: fluorescence 635/667, higher = more signal.
Test [8] deals with wheat germ agglutinin (Triticum aestivum), Alexa647-labelled. In words: Alexa647-WGA lectin binding to printed small molecules – biochemical, small-molecule microarray, 635/667 nm fluorescence, artefact control for SMM control-protein annotation, profiling panel (AID 1140).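 Note: score merges 667 nm feature emission with signal to noise over triplicate slides.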 To be noted: WGA-A647 binding, 635 nm fluorescence, higher = more signal.
The target in test [9] is Luciferin 4-monooxygenase (Photinus pyralis) (UniProt P08659). In words: inhibition of purified Photinus pyralis luciferase – biochemical, luminescence, purified enzyme, 2006 set, primary screen (AID 1141).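 Note: cell-free assay with purified firefly luciferase at 100 ng per well in PBS; test concentration not given here.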 To be noted: purified firefly luciferase, SteadyGlo luminescence, 30 min; higher = more signal, called active from +8 up or from −8 down.
Chain of Luciferin 4-monooxygenase (Photinus pyralis) (P08659 whole entry, looked up): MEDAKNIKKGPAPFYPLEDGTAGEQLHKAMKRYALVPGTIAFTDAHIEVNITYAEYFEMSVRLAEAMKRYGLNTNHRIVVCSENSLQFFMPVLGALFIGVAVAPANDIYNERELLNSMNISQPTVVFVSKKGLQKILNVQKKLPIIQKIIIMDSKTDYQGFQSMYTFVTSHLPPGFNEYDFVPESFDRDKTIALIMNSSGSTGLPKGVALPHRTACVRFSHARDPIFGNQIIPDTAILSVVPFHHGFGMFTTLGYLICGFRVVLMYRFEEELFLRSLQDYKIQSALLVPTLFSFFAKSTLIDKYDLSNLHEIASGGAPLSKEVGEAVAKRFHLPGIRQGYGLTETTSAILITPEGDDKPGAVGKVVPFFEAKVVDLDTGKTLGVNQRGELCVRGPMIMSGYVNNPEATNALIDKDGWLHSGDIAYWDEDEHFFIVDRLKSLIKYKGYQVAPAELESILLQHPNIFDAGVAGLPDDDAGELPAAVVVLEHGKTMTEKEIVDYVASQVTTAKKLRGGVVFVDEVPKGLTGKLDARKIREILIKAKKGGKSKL
Test [10] relates to Wnt5a (protein binding on small-molecule microarray). In words: small molecules binding Wnt5a protein – biophysical, small-molecule microarray, 635/667 nm fluorescence, primary screen (AID 1142).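 Note: fluorescence read at 667 nm with signal to noise per printed feature.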 The settings on record: 635 nm fluorescence, higher = more signal.
The nature of test [11]: ATP-based viability of Huh7 replicon cells – cell-based, CellTiter-Glo luminescence, basal, 48 h, cytotoxicity control for HCV replication inhibitor project, primary screen (AID 1143).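 Note: Huh7 hepatoma cells carrying a hepatitis C replication reporter with no stimulus; test concentration not given here.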 To be noted: higher = more signal, called active from +8 up or from −8 down.
A short description of test [12]: Pseudomonas biofilm growth suppression – PAO1 strain, BacTiter-Glo luminescence, LB-PBS, primary screen (AID 1144). To be noted: P. aeruginosa PAO1 biofilm, 12 h, higher = more signal.
A short description of test [13]: basal CRE-LacZ reporter activity in PC12 – cell-based, unstimulated, primary screen (AID 1145). To be noted: no forskolin, luminescence, 4.5 h, higher = more signal, called active from +8 up or from −8 down.
Test [14] can be described thus: forskolin-driven CRE-LacZ activity in PC12 – cell-based, CRE-LacZ reporter, forskolin-stimulated, primary screen (AID 1146).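 Note: PC12 cells with 6xCRE LacZ reporter stimulated by forskolin 10 µM; beta-galactosidase reporter signal reflecting CREB driven transcription.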 To be noted: luminescence, 4.5 h, higher = more signal, called active from +8 up or from −8 down.
The target of test [15] is Streptavidin (Streptomyces avidinii) (UniProt P22629). In words: compounds binding control protein streptavidin – biophysical, small-molecule microarray, 635/667 nm fluorescence, artefact control for SMM compound annotation, primary screen (AID 1147).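 Note: signal reflects streptavidin binding to arrayed compounds as a control protein.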 The settings on record: higher = more signal.
Chain of Streptavidin (Streptomyces avidinii) (P22629 whole entry, looked up): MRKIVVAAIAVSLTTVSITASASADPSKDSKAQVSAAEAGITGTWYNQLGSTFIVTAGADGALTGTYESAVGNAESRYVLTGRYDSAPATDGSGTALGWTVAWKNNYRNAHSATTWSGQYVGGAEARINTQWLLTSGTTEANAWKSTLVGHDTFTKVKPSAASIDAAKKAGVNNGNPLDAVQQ
The nature of test [16]: probe aInhba binding on compound microarray – biochemical, small-molecule microarray, 635/667 nm fluorescence, primary screen (AID 1148).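 Note: score merges 667nm spot fluorescence with signal-to-noise for antibody binding to printed compounds.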 The settings on record: higher = more signal.
For test [17], the target named is Torsin-1A (Homo sapiens) (UniProt O14656). In words: TOR1A wild-type binding on microarray – cell lysate, small-molecule microarray, lysate, 635/667 nm, primary screen (AID 1149). To be noted: COS7 hTOR1A-WT lysate, 635 nm fluorescence, higher = more signal.
Chain of Torsin-1A (Homo sapiens) (O14656 whole entry, looked up): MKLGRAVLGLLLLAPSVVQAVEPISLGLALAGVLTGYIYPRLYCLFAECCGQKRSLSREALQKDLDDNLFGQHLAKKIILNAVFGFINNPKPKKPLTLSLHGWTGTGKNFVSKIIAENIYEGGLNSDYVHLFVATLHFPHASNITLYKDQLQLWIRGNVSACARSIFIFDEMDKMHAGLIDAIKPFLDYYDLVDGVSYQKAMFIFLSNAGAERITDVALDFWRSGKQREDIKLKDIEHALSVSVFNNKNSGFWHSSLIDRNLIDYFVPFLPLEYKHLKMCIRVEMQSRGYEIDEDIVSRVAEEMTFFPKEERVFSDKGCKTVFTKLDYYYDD
For test [18] the target is unchanged. In words: torsin A mutant lysate binding on microarrays – cell lysate, small-molecule microarray, COS7 lysate, 635/667 nm fluorescence, primary screen (AID 1150).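 Note: score pools 667 nm emission and signal to noise measuring lysate protein binding.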 The settings on record: COS7 hTOR1A mutant lysate, 635 nm fluorescence, higher = more signal.
Test [19] deals with Sonic hedgehog protein (Shh). In words: Sonic hedgehog microarray binding compounds – biochemical, small-molecule microarray, 635/667 nm fluorescence, primary screen (AID 1151).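 Note: Shh protein binding to compounds spotted on small-molecule microarray slides; score combines spot fluorescence intensity with signal-to-noise across triplicate slides.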 The settings on record: 635 nm fluorescence, higher = more signal.

Several values for one entry are separate records, joined by “and”; a condition that tells them apart may be missing. Identical values can stand only once. Activity calls are given as the source filed them. Unless noted, the rule behind the calls is not given here.

Chain of Follistatin (Homo sapiens) (P19883 whole entry, looked up): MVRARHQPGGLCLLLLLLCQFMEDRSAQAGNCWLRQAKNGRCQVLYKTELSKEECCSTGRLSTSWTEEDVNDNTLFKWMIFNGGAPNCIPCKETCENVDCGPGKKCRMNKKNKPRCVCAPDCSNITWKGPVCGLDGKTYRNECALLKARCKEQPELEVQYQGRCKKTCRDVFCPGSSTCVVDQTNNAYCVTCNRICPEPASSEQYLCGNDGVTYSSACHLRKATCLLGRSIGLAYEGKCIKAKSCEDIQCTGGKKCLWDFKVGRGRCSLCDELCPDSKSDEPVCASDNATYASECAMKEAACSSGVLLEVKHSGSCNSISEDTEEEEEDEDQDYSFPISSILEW
Chain of Focal adhesion kinase 1 (Homo sapiens) (Q05397 whole entry, looked up): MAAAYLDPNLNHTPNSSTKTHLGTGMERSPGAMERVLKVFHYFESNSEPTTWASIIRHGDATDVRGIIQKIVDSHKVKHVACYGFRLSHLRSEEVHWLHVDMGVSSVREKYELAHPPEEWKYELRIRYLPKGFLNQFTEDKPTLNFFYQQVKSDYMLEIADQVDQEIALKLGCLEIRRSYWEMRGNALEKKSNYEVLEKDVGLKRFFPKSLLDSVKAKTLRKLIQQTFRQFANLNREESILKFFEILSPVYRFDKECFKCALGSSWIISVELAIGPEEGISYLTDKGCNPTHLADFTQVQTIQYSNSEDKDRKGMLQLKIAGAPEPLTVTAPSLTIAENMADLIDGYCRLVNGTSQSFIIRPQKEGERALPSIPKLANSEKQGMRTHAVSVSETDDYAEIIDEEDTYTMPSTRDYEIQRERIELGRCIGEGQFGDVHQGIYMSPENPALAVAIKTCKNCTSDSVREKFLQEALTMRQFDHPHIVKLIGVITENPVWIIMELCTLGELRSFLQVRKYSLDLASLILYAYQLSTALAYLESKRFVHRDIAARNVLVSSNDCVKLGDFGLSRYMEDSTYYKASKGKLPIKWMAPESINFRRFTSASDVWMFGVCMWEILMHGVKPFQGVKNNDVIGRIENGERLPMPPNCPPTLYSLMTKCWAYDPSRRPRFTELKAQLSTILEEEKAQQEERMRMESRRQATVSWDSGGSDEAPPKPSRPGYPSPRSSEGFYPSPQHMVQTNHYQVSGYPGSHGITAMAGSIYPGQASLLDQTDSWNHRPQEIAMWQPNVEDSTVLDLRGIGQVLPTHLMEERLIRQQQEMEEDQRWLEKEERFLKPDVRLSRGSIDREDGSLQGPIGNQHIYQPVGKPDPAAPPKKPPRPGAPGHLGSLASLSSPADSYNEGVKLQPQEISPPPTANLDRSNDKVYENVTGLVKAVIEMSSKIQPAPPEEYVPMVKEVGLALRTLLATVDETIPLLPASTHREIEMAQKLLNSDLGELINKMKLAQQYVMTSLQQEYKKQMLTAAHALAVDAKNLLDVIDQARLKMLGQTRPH
Chain of Fibroblast growth factor 2 (Homo sapiens) (P09038 whole entry, looked up): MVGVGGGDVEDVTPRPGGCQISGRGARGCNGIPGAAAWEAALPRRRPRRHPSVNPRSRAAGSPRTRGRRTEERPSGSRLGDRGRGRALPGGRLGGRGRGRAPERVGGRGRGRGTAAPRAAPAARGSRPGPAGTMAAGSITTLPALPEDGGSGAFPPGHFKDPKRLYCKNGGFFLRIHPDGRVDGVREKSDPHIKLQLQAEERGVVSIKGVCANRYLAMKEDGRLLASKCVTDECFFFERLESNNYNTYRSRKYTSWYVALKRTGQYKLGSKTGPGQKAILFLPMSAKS

For `C[N+](C)(C)CCCCNC(=O)[C@H]1C[C@H]2C(=O)N[C@@H](CCCC[N+](C)(C)C)C(=O)N2[C@H]1c1ccc(O)cc1`, the composite z-score in test [1] was 2.99 and 3.33; in [2], 0.395 and -1.59; in [3] it was 0.267 and -0.478; in test [4] it was 0.56 and -1.1; in [5] it was 1.57 and 1.45; in [6] it was 2.01 and 1.99. The composite z-score is 1.62 and 1.64 in the test on Lefty1; -0.608 and -1.01 in test [8]; 0.96 and 0.388 in test [10]; 0.16 and -1.27 in test [15]; -0.154 and -0.251 in test [16]; 2.32 and 1.51 in the test with Torsin-1A (Homo sapiens) [17]. Besides, the composite z-score with Torsin-1A (Homo sapiens) [18] is 0.287 and 0.683; in test [19], 2.27 and 2.33. Further, the z-score was -0.0637 and -0.967 in [7]; 0.325 (inactive) and 0.332 (inactive) in test [9]; 0.171 (inactive) and -2.13 (inactive) in test [11]; -0.597 (inactive) and -1.3 (inactive) in test [12]; -0.541 (inactive) and 0.679 (inactive) in [13]; 0.485 (inactive) and -0.16 (inactive) in test [14].
Regarding `C=CCN(CCCCC)C(=O)C1N(C(C)(C)CO)C(=O)C2C(C(=O)O)C3C=CC21O3` (stereo not given), the composite z-score in test [1] is -0.608 and -2.12; in [2], -0.943 and -0.793; in [3], -0.132 and -1.41; in [4], -2.7 and -1.18; in [5], -1.39 and -2.44; in [6], -2.46 and -1.74. In addition, the composite z-score was -1.1 and -1.42 with Lefty1; -0.356 and -1.51 in [8]; -0.912 and -0.258 in test [10]; -1.6 and -1.67 in test [15]; -0.213 and -0.0791 in [16]; -3.01 and -1.59 with Torsin-1A (Homo sapiens) [17]. The composite z-score with Torsin-1A (Homo sapiens) [18] was -2.24 and -1.18; in test [19] it was -0.99 and -0.61. Further, the z-score was -0.401 and 0.244 in test [7]; 0.169 (inactive) and 0.977 (inactive) in test [9]; 0.879 (inactive) and 1.06 (inactive) in [11]; 1.13 (inactive) and 1.98 (inactive) in test [12]; -0.0737 (inactive) and -0.484 (inactive) in [13]; -0.0682 (inactive) and 0.563 (inactive) in test [14].
For the compound `CCCCCN1CC=CC23O[C@@H]4C=CCCOC(=O)C4[C@H]2C(=O)N(C(C)CO)[C@@H]3C1=O` (stereo not given in full), the composite z-score in test [1] was 1.58 and 0.0947; in [2] it was -0.367 and -0.292; in [3] it was -0.0918 and 0.206; in [4], -0.458 and 0.0661; in test [5], -0.11 and -0.0282; in [6] it was -0.387 and -1.17. Further, the composite z-score in the test with Lefty1 was 0.178 and 0.382; in test [8] it was 0.138 and -0.194; in test [10], -0.226 and -0.744; in test [15] it was -0.819 and -0.0005; in test [16], -0.837 and -0.0933; with Torsin-1A (Homo sapiens) [17] it was 1.07 and -1.42. Moreover, the composite z-score with Torsin-1A (Homo sapiens) [18] was 0.128 and -0.904; in test [19], 0.644 and 0.138. For the same compound, the z-score was -0.449 and -0.859 in test [7]; 0.328 (inactive) and 0.283 (inactive) in test [9]; -0.153 (inactive) and 0.0164 (inactive) in test [11]; -1.76 (inactive) and -0.529 (inactive) in [12]; -0.48 (inactive) and -0.639 (inactive) in [13]; -0.215 (inactive) and -0.498 (inactive) in [14].
For the compound `CCOC(=O)[C@H](Cc1ccccc1)NC(=O)CCC1CC(OC(=O)NCc2cccc3ccccc23)CC2(CCCC(COC(=O)NCCCN3CCCC3=O)O2)O1` (stereo not given in full), the composite z-score in test [1] is 0.903; in test [2] it was 1.05; in [3], 0.222; in [4] it was 0.951; in test [5], 0.625; in [6] it was 0.467. Moreover, the composite z-score was 0.539 in the test on Lefty1; 0.0826 in test [8]; 0.0828 in test [10]; 0.609 in [15]; -0.154 in [16]; 0.0655 with Torsin-1A (Homo sapiens) [17]. Further, the composite z-score in the test with Torsin-1A (Homo sapiens) [18] was 0.327; in [19], 0.63. Besides, the z-score in [7] was 1.21; in test [9] it was 0.782 (inactive); in test [11] it was -0.486 (inactive); in [12], -1.02 (inactive); in test [13], -0.072 (inactive); in test [14] it was 0.309 (inactive).
